Where “and” joins values, the source holds several entries; their conditions need not be identical. Identical values can stand only once. Counter-ions that a name gives are not always drawn.
What was measured:
Test in all cases: cell viability relative to vehicle control; higher = less cytotoxic
Details in all cases: 10 µM
[1] = system: K562
In short: (§1)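 After removal of identity-inconsistent compounds, the Selleck bioactive, kinase and epigenetic probe libraries were screened on CRISPR-edited mutant clones and isogenic wild-type clones of four leukaemia lines. Plates were 384-well, each well holding 2000 cells in 50 µL medium and receiving a single 10 µM acoustically dispensed dose. CellTiter-Glo luminescence was read 48 h later, after the supernatant was taken off. Genedata Screener was used to express viability as percent of the on-plate vehicle control.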

[2] = system: MARIMO
In short: as §1

[3] = system: MOLM14
In short: as §1

[4] = system: OCI-AML2
In short: as §1

SMILES	cell viability ([1]; SRSF2 genotype: SRSF2 P95H/wt)	cell viability ([1]; SRSF2 genotype: SRSF2 wt/wt) [%]	cell viability ([2]; SRSF2 genotype: SRSF2 P95H/wt) [%]	cell viability ([2]; SRSF2 genotype: SRSF2 wt/wt) [%]	cell viability ([3]; SRSF2 genotype: SRSF2 P95H/wt) [%]	cell viability ([3]; SRSF2 genotype: SRSF2 wt/wt) [%]	cell viability ([4]; SRSF2 genotype: P95H/wt) [%]	cell viability ([4]; SRSF2 genotype: wt/wt) [%]
CC(C)c1ccc2c(c1O)CC[C@H]1C3=C(CC[C@]21C)C(=O)OC3 [Triptophenolide]	70.5% and 80.3%	79.5	70.3	62.5	99.4	92	49	61.7
CC1=C[C@]23C(=O)[C@@H](C=C(CO)[C@@H](O)[C@]2(O)[C@H]1O)[C@H]1[C@@H](C[C@H]3C)C1(C)C [Ingenol]	113% and 98.6%	111	109	107	111	108	68.2	79
Cc1cccc(Cc2c[nH]cn2)c1C [Detomidine HCl]	96.3% and 104%	96.5	103	95.3	105	106	110	93.1
OC(CNc1ccccc1)Cn1c2ccc(Br)cc2c2cc(Br)ccc21 (stereo not given)	74.2% and 72.5%	66.2	85.1	98.2	87.2	58.1	52.3	83.5
CC(=O)OC12COC1CC(O)C1(C)C(=O)C(O)C3=C(C)C(O)CC(O)(C(OC(=O)c4ccccc4)C21)C3(C)C (stereo not given) [10-DAB (10-Deacetylbaccatin)]	103% and 110%	103	109	108	111	105	105	98.3
